Results as given in PubChem BioAssay AID1159580 (chemical genetic matrix, 2015).
“And” between values parts separate entries of the source, which are not always exact repeats. Equal entries are not always repeated. Among all 5,500 compounds or so, about 2,000 (36%) were called active. Roughly 18% stayed inconclusive and do not appear here. Cut-off read from the data, not from the text of the source: active = normalized growth mostly below about 0.91 (no sharp cut-off); inconclusive = no clear call, values can overlap the other calls; inactive = mostly above about 0.92. Some of the results follow.

Test: chemical genetic growth profiling, strain panel (AID 1159580);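 note: tested at 20 µM; growth read once vehicle control cultures reached saturation at 30 °C; 1 = growth at the plate median or of vehicle wells; lower values mean less growth of the strain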
Details: S. cerevisiae deletion strains, growth OD

Measured: normalized growth

NC[C@H]1O[C@H](O[C@H]2[C@H](O)[C@@H](O[C@H]3O[C@H](CO)[C@@H](O)[C@H](N)[C@H]3O)[C@H](N)C[C@@H]2N)[C@H](N)[C@@H](O)[C@@H]1O
inactive: locus YAL021C, strain ccr4, stronger effect = lower value 0.999 | locus YAL026C, strain drs2, stronger effect = lower value 0.992 | locus YAL030W, strain snc1, stronger effect = lower value 0.996 | locus YBL061C, strain skt5, stronger effect = lower value 0.992 | locus YBR009C, strain hhf1, stronger effect = lower value 1.03 | locus YBR021W, strain FUR4, stronger effect = lower value 0.902 | locus YBR023C, strain chs3, stronger effect = lower value 1 | locus YBR171W, strain sec66, stronger effect = lower value 0.989 | locus YBR229C, strain ROT2, stronger effect = lower value 0.995 | locus YBR231C, strain swc5, stronger effect = lower value 0.997 | locus YBR279W, strain paf1, stronger effect = lower value 0.993 | locus YCL011C, strain gbp2, stronger effect = lower value 0.998 | locus YCL016C, strain dcc1, stronger effect = lower value 1.01 | locus YCL029C, strain bik1, stronger effect = lower value 0.977 | locus YCL061C, strain MRC1, stronger effect = lower value 0.993 | locus YCL069W, strain vba3, stronger effect = lower value 0.989 | locus YCR088W, strain abp1, stronger effect = lower value 0.992 | locus YDL005C, strain med2, stronger effect = lower value 0.992 | locus YDL035C, strain GPR1, stronger effect = lower value 0.99 | locus YDL040C, strain nat1, stronger effect = lower value 0.997 | locus YDL074C, strain BRE1, stronger effect = lower value 0.955 | locus YDL101C, strain DUN1, stronger effect = lower value 0.991 | locus YDL185W, strain tfp1, stronger effect = lower value 0.95 | locus YDL192W, strain arf1, stronger effect = lower value 1 | locus YDR001C, strain nth1, stronger effect = lower value 0.989 | locus YDR069C, strain doa4, stronger effect = lower value 0.99 | locus YDR101C, strain arx1, stronger effect = lower value 0.943 | locus YDR137W, strain rgp1, stronger effect = lower value 1.01 | locus YDR150W, strain NUM1, stronger effect = lower value 0.98 | locus YDR159W, strain sac3, stronger effect = lower value 0.983 | locus YDR162C, strain NBP2, stronger effect = lower value 1.01 | locus YDR195W, strain ref2 0.937 | locus YDR297W, strain sur2, stronger effect = lower value 0.986 | locus YDR318W, strain mcm21, stronger effect = lower value 1 | locus YDR334W, strain swr1, stronger effect = lower value 0.985 | locus YDR335W, strain msn5, stronger effect = lower value 0.994 | locus YDR388W, stronger effect = lower value 0.98 | locus YDR392W, strain spt3, stronger effect = lower value 1.04 | locus YDR502C, strain sam2, stronger effect = lower value 1.01 | locus YEL003W, strain gim4, stronger effect = lower value 0.991 | locus YEL037C, strain rad23, stronger effect = lower value 1 | locus YEL061C, strain CIN8 (second series), stronger effect = lower value 0.982 | locus YEL061C, strain CIN8, stronger effect = lower value 0.996 | locus YER015W, strain faa2, stronger effect = lower value 1 | locus YER016W, strain bim1, stronger effect = lower value 0.988 | locus YER110C, stronger effect = lower value 0.957 | locus YER111C, strain swi4, stronger effect = lower value 0.998 | locus YER155C, strain BEM2 (second series), stronger effect = lower value 0.993 | locus YER155C, strain BEM2, stronger effect = lower value 0.994 | locus YER167W, strain BCK2, stronger effect = lower value 1 | locus YFR010W, strain ubp6, stronger effect = lower value 0.987 | locus YGL078C, strain dbp3, stronger effect = lower value 0.99 | locus YGL086W, strain mad1, stronger effect = lower value 0.952 | locus YGL167C, strain pmr1, stronger effect = lower value 1 | locus YGL173C, strain kem1, stronger effect = lower value 0.99 | locus YGL227W, strain vid30, stronger effect = lower value 0.984 | locus YGL240W, strain doc1, stronger effect = lower value 0.985 | locus YGL248W, strain PDE1, stronger effect = lower value 1.02 | locus YGL253W, strain hxk2, stronger effect = lower value 0.993 | locus YGR078C, strain PAC10, stronger effect = lower value 1.01 | locus YGR135W, strain pre9, stronger effect = lower value 1.01 | locus YGR252W, strain gcn5, stronger effect = lower value 1.18 | locus YHR013C, strain ard1, stronger effect = lower value 1 | locus YHR027C, strain rpn1, stronger effect = lower value 0.989 | locus YHR030C, strain SLT2, stronger effect = lower value 0.978 and 1.08 | locus YHR079C, strain IRE1 (second series), stronger effect = lower value 0.974 | locus YHR079C, strain IRE1, stronger effect = lower value 1.07 | locus YHR094C, strain hxt1, stronger effect = lower value 0.992 | locus YHR129C, strain ARP1, stronger effect = lower value 0.997 | locus YHR142W, strain chs7, stronger effect = lower value 0.991 | locus YHR200W, strain rpn10, stronger effect = lower value 0.98 | locus YIL066C, strain RNR3, stronger effect = lower value 0.99 | locus YIL073C, strain SPO22, stronger effect = lower value 0.915 | locus YIL125W, strain kgd1, stronger effect = lower value 0.974 | locus YIR030C, strain dcg1, stronger effect = lower value 1 | locus YJL092W, strain hpr5, stronger effect = lower value 0.986 | locus YJL095W, strain BCK1 (second series), stronger effect = lower value 0.994 | locus YJL095W, strain BCK1, stronger effect = lower value 1.04 and 1.07 | locus YJL115W, strain asf1, stronger effect = lower value 0.988 | locus YJL129C, strain trk1, stronger effect = lower value 0.988 | locus YJL134W, strain LCB3, stronger effect = lower value 0.976 | locus YJL154C, strain vps35, stronger effect = lower value 0.994 | locus YJL164C, strain tpk1, stronger effect = lower value 1 | locus YJL166W, strain qcr8, stronger effect = lower value 0.996 | locus YJL168C, strain set2, stronger effect = lower value 0.984 | locus YJL187C, strain SWE1 (second series), stronger effect = lower value 1.01 | locus YJR043C, strain POL32, stronger effect = lower value 1.01 | locus YJR066W, strain TOR1, stronger effect = lower value 1.02 | locus YKL009W, strain mrt4, stronger effect = lower value 0.97 | locus YKL068W, stronger effect = lower value 0.966 | locus YKL085W, strain MDH1 (second series), stronger effect = lower value 0.993 | locus YKL085W, strain MDH1, stronger effect = lower value 0.993 | locus YKL160W, strain elf1, stronger effect = lower value 0.994 | locus YKR001C, strain vps1, stronger effect = lower value 0.986 | locus YKR026C, strain gcn3, stronger effect = lower value 0.984 | locus YKR091W, strain srl3, stronger effect = lower value 0.983 | locus YLL001W, strain dnm1, stronger effect = lower value 0.988 | locus YLL026W, stronger effect = lower value 1 | locus YLL041C, strain sdh2, stronger effect = lower value 1.01 | locus YLR027C, strain aat2, stronger effect = lower value 0.999 | locus YLR039C, strain RIC1, stronger effect = lower value 1.01 | locus YLR058C, strain SHM2, stronger effect = lower value 0.999 | locus YLR102C, strain apc9, stronger effect = lower value 0.973 | locus YLR113W, strain HOG1, stronger effect = lower value 1.04 | locus YLR221C, strain rsa3, stronger effect = lower value 0.997 | locus YLR258W, strain gsy2, stronger effect = lower value 0.995 | locus YLR262C, strain YPT6 (second series), stronger effect = lower value 1.02 | locus YLR262C, strain YPT6, stronger effect = lower value 0.984 | locus YLR268W, strain sec22, stronger effect = lower value 0.959 | locus YLR320W, strain mms22, stronger effect = lower value 1 | locus YLR330W, strain CHS5, stronger effect = lower value 0.984 | locus YLR342W, strain FKS1 (second series), stronger effect = lower value 0.999 | locus YLR342W, strain FKS1, stronger effect = lower value 0.988 | locus YLR357W, strain rsc2, stronger effect = lower value 0.992 | locus YLR370C, strain arc18, stronger effect = lower value 1.02 | locus YLR371W, strain rom2, stronger effect = lower value 0.996 | locus YLR384C, strain iki3, stronger effect = lower value 1.01 | locus YLR418C, strain cdc73, stronger effect = lower value 1.06 | locus YML016C, strain PPZ1, stronger effect = lower value 0.992 | locus YML032C, strain rad52, stronger effect = lower value 1.04 | locus YML120C, strain ndi1, stronger effect = lower value 0.994 | locus YML124C, strain tub3, stronger effect = lower value 0.991 | locus YMR058W, strain fet3, stronger effect = lower value 0.997 | locus YMR078C, strain ctf18, stronger effect = lower value 1.01 | locus YMR125W, strain sto1, stronger effect = lower value 1.01 | locus YMR129W, stronger effect = lower value 0.99 | locus YMR205C, strain PFK2, stronger effect = lower value 1 | locus YMR223W, strain ubp8, stronger effect = lower value 1.02 | locus YMR231W, strain pep5, stronger effect = lower value 0.997 | locus YMR263W, strain SAP30, stronger effect = lower value 0.992 | locus YMR307W, strain GAS1, stronger effect = lower value 1.16 | locus YNL067W, strain RPL9B, stronger effect = lower value 1.01 | locus YNL071W, strain lat1, stronger effect = lower value 0.998 | locus YNL183C, strain NPR1, stronger effect = lower value 1.02 | locus YNL209W, strain ssb2, stronger effect = lower value 0.992 | locus YNL233W, strain BNI4, stronger effect = lower value 1.01 | locus YNL248C, strain rpa49, stronger effect = lower value 1 | locus YNL250W, strain rad50, stronger effect = lower value 0.96 | locus YNL271C, strain bni1, stronger effect = lower value 0.997 | locus YNL298W, strain CLA4, stronger effect = lower value 0.984 | locus YNL307C, strain MCK1, stronger effect = lower value 0.981 | locus YNL322C, strain KRE1 (second series), stronger effect = lower value 1 | locus YNR049C, strain mso1, stronger effect = lower value 1.02 | locus YNR052C, strain pop2, stronger effect = lower value 1 | locus YOL012C, strain htz1 1.19 | locus YOL147C, strain pex11, stronger effect = lower value 0.989 | locus YOR001W, strain rrp6, stronger effect = lower value 1.01 | locus YOR061W, strain CKA2, stronger effect = lower value 1 | locus YOR069W, strain VPS5, stronger effect = lower value 0.986 | locus YOR070C, strain gyp1, stronger effect = lower value 1.01 | locus YOR080W, strain dia2, stronger effect = lower value 1 | locus YOR083W, strain WHI5, stronger effect = lower value 1.01 | locus YOR106W, strain vam3, stronger effect = lower value 1.02 | locus YOR136W, strain idh2, stronger effect = lower value 0.972 | locus YOR184W, strain ser1, stronger effect = lower value 0.972 | locus YOR231W, strain MKK1, stronger effect = lower value 1.04 | locus YOR265W, strain rbl2, stronger effect = lower value 1 | locus YOR270C, strain vph1, stronger effect = lower value 0.968 | locus YOR290C, strain snf2, stronger effect = lower value 1 | locus YOR316C, strain cot1, stronger effect = lower value 0.978 | locus YPL051W, strain arl3, stronger effect = lower value 1 | locus YPL055C, strain LGE1, stronger effect = lower value 1.01 | locus YPL078C, strain atp4, stronger effect = lower value 1.02 | locus YPL106C, strain sse1, stronger effect = lower value 1.01 | locus YPL240C, strain hsp82, stronger effect = lower value 0.988 | locus YPL256C, strain CLN2, stronger effect = lower value 1.08 | locus YPR119W, strain clb2, stronger effect = lower value 0.993 | locus YPR141C, strain kar3, stronger effect = lower value 0.982 | locus YPR163C, strain tif3, stronger effect = lower value 0.998 | locus YPR167C, strain met16, stronger effect = lower value 0.991 | strain wtn01, stronger effect = lower value 0.948
